From ChEMBL document CHEMBL3988442, “University of Dundee, Small-Polar-MMV Screening Library” (2021)

What follows are compounds tested against T1, Arginase-2, mitochondrial (Homo sapiens) (UniProt P78540) (assay: in vitro enzyme assay to detect the production of urea directly proportional to the activity of Arginase II). Conditions: 33.3 µM.
T1 sequence (whole entry): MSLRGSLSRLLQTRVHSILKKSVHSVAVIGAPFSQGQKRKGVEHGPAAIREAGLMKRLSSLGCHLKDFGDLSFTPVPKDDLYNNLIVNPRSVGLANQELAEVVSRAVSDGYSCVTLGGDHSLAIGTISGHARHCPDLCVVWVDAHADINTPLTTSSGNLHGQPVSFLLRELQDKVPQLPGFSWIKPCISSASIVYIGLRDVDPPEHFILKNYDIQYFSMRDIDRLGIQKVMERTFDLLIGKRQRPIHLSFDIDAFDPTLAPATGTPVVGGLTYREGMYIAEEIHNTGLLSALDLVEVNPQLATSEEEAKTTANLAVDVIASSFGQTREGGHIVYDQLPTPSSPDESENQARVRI
Format: functional
Design: scale not given: in the data most compounds retested in dose-response had high values

How did the Percent Effect turn out when `Cc1cnn(CC2CCCN2Cc2coc(-c3ccccc3)n2)c1` (configuration not stated) was run?
The Percent Effect was 1.82%.

For `Cc1nc(CN2CCOCC3(CCN(c4cccnc4)CC3)C2)cs1`, which Percent Effect is on record?
Its Percent Effect is 2.08%.

With `CNS(=O)(=O)c1ccc(C(=O)N2CCCC2Cc2ccccc2)o1` (configuration not stated) as the compound, how does the Percent Effect read?
The Percent Effect was 1.8%.

For `CN(CCC(F)(F)F)C(=O)[C@H]1CSCN1C(=O)OC(C)(C)C`, which Percent Effect is on record?
Its Percent Effect is 0%.

`O=C(CN1CCOC(Cn2cccn2)C1)Nc1nncs1` (configuration not stated) was tested. Which Percent Effect did it give?
The Percent Effect was -4%.

Which Percent Effect does the source give for `CS(=O)(=O)NC1CCCN(C(=O)NCc2cc[nH]n2)C1` (configuration not stated) here?
Its Percent Effect is -6.11%.

`c1cnc2c(c1)cc(C1CCOCC1)n2CCN1CCOCC1` was tested. Which Percent Effect did it give?
The Percent Effect was -1.62%.

How did the Percent Effect turn out when `CN(C)C(=O)COCc1cncc2c1CCN(Cc1nccn1C)C2` was run?
Its Percent Effect is -106%.

`CN(C)S(=O)(=O)N1C[C@@H]2CC[C@H](C1)N(Cc1ccc3nsnc3c1)C2` was tested. Which Percent Effect did it give?
The Percent Effect was 21.2%.

Which Percent Effect does the source give for `CN(C)C(CNC(=O)c1cccc(-n2cnnn2)c1)c1ccccc1Cl` (configuration not stated) here?
Its Percent Effect is 3.64%.

How did the Percent Effect turn out when `Cc1cc(C)n(CC2CN(Cc3cscn3)CCO2)n1` (configuration not stated) was run?
Its Percent Effect is -0.383%.

`Cc1ccc(NC2CCN(C(=O)c3c(C)noc3C)CC2)nn1` was tested. Which Percent Effect did it give?
Its Percent Effect is -0.766%.

For `Cc1nc(N2CCOCC2)nc2c1CCN(C(=O)NC1CCCC1)CC2`, which Percent Effect is on record?
Its Percent Effect is -6.16%.

With `CCOc1nnc(CN(C)CC2CCCN2c2cccnn2)s1` (configuration not stated) as the compound, how does the Percent Effect read?
The Percent Effect was -8.28%.

How did the Percent Effect turn out when `CN1N=C(C(=O)N(Cc2ccco2)C2CC2)CCC1=O` was run?
Its Percent Effect is -1.18%.

Which Percent Effect does the source give for `COc1cccc(CNC(CN2CCN(C)CC2)c2ccccc2)c1` (configuration not stated) here?
The Percent Effect was 1.74%.

How did the Percent Effect turn out when `Cc1csc2c(=O)n3c(nc12)CCN(C(=O)c1cccnc1)CC3` was run?
Its Percent Effect is -1.16%.

With `CC(C)n1ncc2cc(NC(=O)N3CCC(N4CCCC4)C3)cnc21` (configuration not stated) as the compound, how does the Percent Effect read?
Its Percent Effect is -5.73%.

These compounds were tested against T2, Proteasome subunit beta (Trypanosoma cruzi) (UniProt O96673) (assay: Trypanosoma cruzi proteasome chymotrypsin-like activity (TcProtChymo) assay.). Conditions: 9.37 µM.
T2 sequence (whole entry): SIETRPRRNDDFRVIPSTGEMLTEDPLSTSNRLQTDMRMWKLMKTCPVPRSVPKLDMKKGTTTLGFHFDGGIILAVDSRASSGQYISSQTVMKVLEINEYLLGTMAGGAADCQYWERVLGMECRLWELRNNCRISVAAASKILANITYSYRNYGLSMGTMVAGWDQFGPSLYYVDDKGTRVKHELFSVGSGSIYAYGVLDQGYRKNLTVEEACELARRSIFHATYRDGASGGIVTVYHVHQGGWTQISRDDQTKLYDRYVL
Format: functional
Design: scale not given: in the data most compounds retested in dose-response had high values

For `COCCN1CC[C@@H]2O[C@@H](COCC(=O)N3CCCC3)CC[C@@H]21`, which Percent Effect is on record?
The Percent Effect was 3.85%.

For `O=C(c1ccc[nH]1)N1CCCC(c2cc(C(F)(F)F)[nH]n2)C1` (configuration not stated), which Percent Effect is on record?
Its Percent Effect is -0.0846%.

Which Percent Effect does the source give for `O=C(c1coc(COc2cccc(F)c2)n1)N1CC[C@H](O)[C@@H](O)C1` here?
The Percent Effect was 10.2%.

For `Cc1nnc2n1CCN(CCOc1ccccc1)C2`, which Percent Effect is on record?
The Percent Effect was 3.43%.

How did the Percent Effect turn out when `c1ccc(OCCN2CCCC(c3noc(C4CC4)n3)C2)cc1` (configuration not stated) was run?
Its Percent Effect is 10.1%.

Which Percent Effect does the source give for `Cn1ccc(CN2CCC(OCCc3ccccc3)CC2)cc1=O` here?
The Percent Effect was -5.41%.

Which Percent Effect does the source give for `COC1COC2(CCN(Cc3ccccc3Cl)CC2)C1` (configuration not stated) here?
The Percent Effect was 11.5%.

Which Percent Effect does the source give for `COc1cccc(S(=O)(=O)N2CCn3cnc(COCC4CC4)c3C2)c1` here?
Its Percent Effect is 3.93%.

How did the Percent Effect turn out when `Cc1ncsc1C(=O)N(C)CCc1ccncc1` was run?
The Percent Effect was -1.84%.

Which Percent Effect does the source give for `Cc1cc(C)n(C2CCCN(C(=O)Cc3csc(C)n3)C2)n1` (configuration not stated) here?
The Percent Effect was 4.34%.

With `O=C(NCCNc1cnccn1)N1CCN(Cc2cccnc2)CC1` as the compound, how does the Percent Effect read?
Its Percent Effect is 15.1%.

`Cc1cc(NC(=O)NCC(C)O)n(C)n1` (configuration not stated) was tested. Which Percent Effect did it give?
The Percent Effect was 12.2%.

Which Percent Effect does the source give for `CCc1nccn1C1CCCN(C(=O)c2cnn(C)c2C2CC2)C1` (configuration not stated) here?
Its Percent Effect is 6.49%.

`CCOCC(O)CN1CCN(C(=O)c2cccnc2OC)CC1` (configuration not stated) was tested. Which Percent Effect did it give?
The Percent Effect was -3.72%.

For `O=C(CN1CCc2cncnc2C1)NCCOc1ccccc1`, which Percent Effect is on record?
Its Percent Effect is 0.592%.

`Cc1nc(N2CCCCC2)ncc1C(=O)N1CC(C)(C)[C@@](C)(O)C1` was tested. Which Percent Effect did it give?
Its Percent Effect is -6.09%.

For `c1cncc(-c2nccc(CN3CCCC3)n2)c1`, which Percent Effect is on record?
Its Percent Effect is 19.5%.

How did the Percent Effect turn out when `O=C(NC1CCCC1)N1CCCC(c2nccn2Cc2ccncc2)C1` (configuration not stated) was run?
The Percent Effect was 7.54%.

`Cc1cc(CN2CCOC(CN(C)c3cccnn3)C2)no1` (configuration not stated) was tested. Which Percent Effect did it give?
The Percent Effect was 6.39%.

With `Cn1cc(CNCCn2cccn2)c(-c2cccnc2)n1` as the compound, how does the Percent Effect read?
The Percent Effect was 13.8%.

How did the Percent Effect turn out when `O=C1NC2(CCN(C(=O)c3ccccc3)CC2)CC1c1cccnc1` (configuration not stated) was run?
Its Percent Effect is 2.65%.

How did the Percent Effect turn out when `Cc1cnn(CC2CCCN2Cc2coc(-c3ccccc3)n2)c1` (configuration not stated) was run?
Its Percent Effect is 1.77%.

Which Percent Effect does the source give for `Cc1nc(CN2CCOCC3(CCN(c4cccnc4)CC3)C2)cs1` here?
Its Percent Effect is 14.4%.

`CNS(=O)(=O)c1ccc(C(=O)N2CCCC2Cc2ccccc2)o1` (configuration not stated) was tested. Which Percent Effect did it give?
The Percent Effect was 12.6%.

How did the Percent Effect turn out when `CN(CCC(F)(F)F)C(=O)[C@H]1CSCN1C(=O)OC(C)(C)C` was run?
Its Percent Effect is 1.77%.

For `O=C(CN1CCOC(Cn2cccn2)C1)Nc1nncs1` (configuration not stated), which Percent Effect is on record?
The Percent Effect was 11.2%.

For `CS(=O)(=O)NC1CCCN(C(=O)NCc2cc[nH]n2)C1` (configuration not stated), which Percent Effect is on record?
The Percent Effect was 17.1%.

`c1cnc2c(c1)cc(C1CCOCC1)n2CCN1CCOCC1` was tested. Which Percent Effect did it give?
Its Percent Effect is 12.5%.

`CN(C)C(=O)COCc1cncc2c1CCN(Cc1nccn1C)C2` was tested. Which Percent Effect did it give?
The Percent Effect was 3%.

Which Percent Effect does the source give for `CN(C)S(=O)(=O)N1C[C@@H]2CC[C@H](C1)N(Cc1ccc3nsnc3c1)C2` here?
Its Percent Effect is 4.04%.

With `CN(C)C(CNC(=O)c1cccc(-n2cnnn2)c1)c1ccccc1Cl` (configuration not stated) as the compound, how does the Percent Effect read?
Its Percent Effect is 10.8%.

Which Percent Effect does the source give for `Cc1cc(C)n(CC2CN(Cc3cscn3)CCO2)n1` (configuration not stated) here?
Its Percent Effect is 27.2%.

Which Percent Effect does the source give for `Cc1ccc(NC2CCN(C(=O)c3c(C)noc3C)CC2)nn1` here?
The Percent Effect was 3.68%.

With `Cc1nc(N2CCOCC2)nc2c1CCN(C(=O)NC1CCCC1)CC2` as the compound, how does the Percent Effect read?
Its Percent Effect is 19.2%.

For `CCOc1nnc(CN(C)CC2CCCN2c2cccnn2)s1` (configuration not stated), which Percent Effect is on record?
The Percent Effect was 20.2%.

How did the Percent Effect turn out when `CN1N=C(C(=O)N(Cc2ccco2)C2CC2)CCC1=O` was run?
Its Percent Effect is 9.49%.

With `COc1cccc(CNC(CN2CCN(C)CC2)c2ccccc2)c1` (configuration not stated) as the compound, how does the Percent Effect read?
The Percent Effect was 9.19%.

With `Cc1csc2c(=O)n3c(nc12)CCN(C(=O)c1cccnc1)CC3` as the compound, how does the Percent Effect read?
Its Percent Effect is 8.27%.

With `CC(C)n1ncc2cc(NC(=O)N3CCC(N4CCCC4)C3)cnc21` (configuration not stated) as the compound, how does the Percent Effect read?
Its Percent Effect is 12%.
